Compound activity as filed in PubChem.
A selection: hits, their analogues and other compounds. The true share with any hit is near 1.6%.
RAD54 branch = blocks human RAD54 Holliday junction branch migration; Q92698; FAM/BHQ fluorescence; inhibition, % at 10.4 µM; actives 0.14% (n = 360,000); AID 602329;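 active = mean normalized replicate activity at least 40 and at least half of replicates scoring 40 or more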;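 note: inhibitors cause a drop in the FAM fluorescence signal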
Glyco luc inh = blocks N-linked glycosylation in D54 reporter cells | D54 ERlucT glycosylation luciferase reporter, 24 h; percent of 100 nM tunicamycin response | reporter increase, % at 12.5 µM | actives 0.23% (n = 360,000);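 active = mean luciferase reporter signal, scaled so untreated is 0 and the glycosylation-blocking control 100, at or above a set limit in every replicate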;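 note: luciferase carries N-glycosylation sites so blocking glycosylation raises the light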
Vif inh = HIV Vif inhibition; AID 602346; actives 0.35% (n = 340,000); inhibition, % at 7.49 µM; HEK293T cells, Vif self-association by quenched fluorescence, imaging, 24 h; in the data active = inhibition above about 50%, passing the limit was not always enough
Myeloid diff 2 = promotes myeloid progenitor differentiation; ER-HoxA9 myeloid progenitors, lysozyme-GFP differentiation, flow cytometry; AID 624256; actives 1% (n = 360,000); calls only at 10 µM;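 active = normalized GFP-positive differentiation at or above the plate's own cutoff, the solvent-only control mean plus 3 SD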;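 note: cells exposed to compound for four days before flow analysis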
ABCB6 inh 2 = blocks the human ABCB6 transporter | actives 0.19% (n = 360,000) | Q9NP58 | fluorescence ratio to DMSO, % at 10 µM | K562-ABCB6 porphyrin accumulation, flow cytometry, 1 h; active compounds read low;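 active = fluorescence ratio to DMSO below 75%, the collection mean minus 3 SD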;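 note: signal is porphyrin accumulated inside mitochondria; lower ratio means ABCB6 inhibition with less porphyrin fluorescence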
Hits are given with their value; – = inactive; ? = inconclusive; · = no result shown; + = active, no number.

SMILES	RAD54 branch	Glyco luc inh	Vif inh	Myeloid diff 2	ABCB6 inh 2
COc1ccc(C(C)NC(=O)c2ccc(Cl)cc2)cc1OC (stereo unspecified)	·	–	–	–	–
Cc1noc(C)c1S(=O)(=O)Nc1ccc2c(c1)CC(=O)N([C@@H](C)CO)C[C@@H](C)[C@H](CN(C)S(=O)(=O)c1ccccc1)O2	–	·	·	·	·
CCCCNC(=O)c1cc2c(=O)n3cccc(C)c3nc2n(CCN2CCOCC2)c1=N	·	–	–	–	–
O=C(C[C@H]1CC[C@@H]2[C@H](COC[C@@H](O)CN2C(=O)Nc2ccc(F)cc2)O1)NC1CCC1	–	·	·	·	·
CCCc1nc(SCC(=O)N2CCC(Cc3ccccc3)CC2)c2c(=O)n(C)c(=O)n(C)c2n1	–	–	–	+	–
CCCC#Cc1ccc2c(c1)O[C@@H](CN(C)Cc1ccccn1)[C@H](C)CN([C@H](C)CO)S2(=O)=O	–	·	·	·	·
CN(C)CC(=O)Nc1ccc2c(c1)[C@@H]1C[C@H](CC(=O)NCc3cc(F)ccc3F)O[C@@H](CO)[C@@H]1O2	–	·	·	·	·
CN(C)CCCN(C(=O)c1ccc2c(c1)CCCC2)c1nc2ccc(Cl)cc2s1	·	–	–	+	–
CCNC1=C(Cl)C(=O)c2ccccc2C1=O	–	–	–	–	–
COc1cc2c(cc1OC)C(C)N(C(=O)Nc1ccccc1)CC2 (stereo unspecified)	–	35	–	?	–
CCCN1C(=O)/C(=C/c2ccc(N3CCCC3)c(C)c2)NC1=S	–	–	147	+	–
O=C(c1cc(Cl)c(=O)n(Cc2ccccc2)c1)N1CCOCC1	–	–	62	–	–
CCC(=O)N(C)C[C@H]1Oc2ncc(C#CCC(C)C)cc2C(=O)N([C@H](C)CO)C[C@@H]1C	–	·	·	·	·
COc1ccc(C(=O)NC(C)c2ccccc2)cc1Br (stereo unspecified)	·	–	–	+	–
CS(=O)(=O)Nc1ccc2c(c1)[C@H]1C[C@@H](CC(=O)NCC3CC3)O[C@@H](CO)[C@H]1O2	–	·	·	·	·
CCCC#Cc1cnc2c(c1)C(=O)N([C@@H](C)CO)C[C@H](C)[C@@H](CN(C)C(=O)NCCC)O2	–	·	·	·	·
COc1ccc(CN(C)C[C@@H]2Oc3ccc(NC(=O)CCCN(C)C)cc3C(=O)N([C@@H](C)CO)C[C@H]2C)cc1	–	·	·	·	·
C[C@@H]1CN([C@@H](C)CO)C(=O)c2cccc(NC(=O)c3ccncc3)c2O[C@@H]1CN(C)Cc1ccc(C(=O)Nc2ccccc2N)cc1	–	·	·	·	·
COc1cc(/C=N/NC(=O)c2cc(-c3c(C)nn(-c4ccccc4)c3C)n[nH]2)ccc1O	–	54	–	–	–
COc1cc2c(cc1OC)C(C)N(CCN1C(=O)c3ccccc3C1=O)CC2 (stereo unspecified)	·	–	–	+	–
COc1cc2ncnc(NCc3cccc(Cl)c3)c2cc1OC	·	–	–	+	–
N#CC1(NC(=O)COC(=O)c2cc(O)c3ccccc3c2O)CCCCC1	–	–	–	+	–
N#CCc1ccc(C(=O)c2ccccc2F)s1	–	–	–	+	–
CCOC(=O)c1c(C)[nH]c(C(=O)/C(C#N)=C/c2ccc(OC(F)F)c(OC)c2)c1C	·	–	–	+	–
C[C@@H]1CN([C@@H](C)CO)C(=O)c2cc(NS(C)(=O)=O)ccc2O[C@@H](C)CCCCO[C@@H]1CN(C)C(=O)NC1CCCCC1	–	·	·	·	·
SMILES	RAD54 branch	Glyco luc inh	Vif inh	Myeloid diff 2	ABCB6 inh 2
CCOc1ccc(-c2c(C(=O)N/N=C/c3cccs3)nnn2-c2nonc2N)cc1	–	–	82	–	–
CC[C@]12c3[nH]c4cc(CCC(=O)N(C)C)ccc4c3CCN1C(=O)[C@@H](CC(=O)NC/C=C(\C)CCC=C(C)C)C[C@@H]2C(=O)N1CCN(C(=O)c2ccco2)CC1	–	31	–	–	–
COCCNC(=O)c1ccc2c(c1)CCN2S(C)(=O)=O	·	–	–	–	–
Cc1ccc(S(=O)(=O)N(C)C[C@@H]2Oc3c(NS(C)(=O)=O)cccc3C(=O)N([C@H](C)CO)C[C@H]2C)cc1	–	·	·	·	·
COc1ccc(C)cc1Nc1nc(N)c2cc(OC)c(OC)cc2n1	51	–	–	–	–
C[C@@H]1CCCCO[C@H](CN(C)C(=O)NC2CCCCC2)[C@H](C)CN([C@@H](C)CO)C(=O)c2cc(NC(=O)CCC(F)(F)F)ccc2O1	–	·	·	·	·
CO[C@H]1CN(C)C(=O)c2ccc(NC(=O)c3ccc4c(c3)OCO4)cc2OC[C@H](C)N(CC2CC2)C[C@H]1C	–	·	·	·	·
Fc1ccc(/C=N/NC2=Nc3cccc4cccc2c34)cc1	–	–	–	+	–
O=c1[nH]c2ccccc2nc1/C=C/c1ccc(O)cc1	–	–	?	+	–
N#CC1(NC(=O)COC(=O)c2ccccc2[N+](=O)[O-])CCCCC1	–	–	–	–	–
CCCc1ccc(OCc2ccc(C(=O)N/N=C/c3cccnc3)o2)cc1	–	–	–	+	–
